According to PubChem BioAssay:
The source made the active and inactive calls.

Experiments:
[1] = binders of probe aFSTL3 on microarray, primary screen, stem cell growth factor project, biochemical, small-molecule microarray, fluorescence 635/667 (AID 1064); conditions: higher = more signal;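 also: measures binding of the biotinylated anti-FSTL3 antibody to printed compounds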
[2] = binders from COS7 lysate, DM2A8 probe, primary screen, torsin A project, cell lysate, small-molecule microarray, fluorescence 635/667 (AID 1065); conditions: higher = more signal, COS7 lysate expressing mutant human TOR1A
[3] = binders of probe aFGF2 on microarray, primary screen, stem cell growth factor project, biochemical, small-molecule microarray, fluorescence 635/667 (AID 1067); conditions: higher = more signal;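 also: measures binding of biotinylated aFGF2 protein to printed compounds on slides; z-score merges feature fluorescence and signal-to-noise across triplicate slides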
[4] = binders of probe aFGF10 on microarray, primary screen, stem cell growth factor project, biochemical, small-molecule microarray, fluorescence 635/667 (AID 1071); conditions: higher = more signal;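 also: score merges 667 nm spot intensity and signal to noise from triplicate slides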
[5] = target: Neurogenic locus notch homolog protein 2 (Homo sapiens) (UniProt Q04721); experiment: Notch2 binders on small-molecule microarrays, primary screen, biochemical, small-molecule microarray, 635 nm fluorescence, stem cell growth factors (AID 1073); conditions: Notch2 binding, higher = more signal
[6] = target: Pro-neuregulin-1, membrane-bound isoform (Homo sapiens) (UniProt Q02297); experiment: NRG1 binders on small-molecule microarrays, primary screen, psychiatric disease protein project, biochemical, small-molecule microarray, fluorescence 635/667 (AID 1075); conditions: NRG1 binding, 635 nm fluorescence, higher = more signal;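 also: score combines 667 nm spot fluorescence with signal to noise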
[7] = tested on: Neuregulin-1 EGF-like domain; experiment: binders of neuregulin-1 EGF-like domain, primary screen, biochemical, small-molecule microarray, 635 nm fluorescence (AID 1081); conditions: small-molecule microarray binding, higher = more signal;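 also: binding of the protein to compounds printed on small-molecule microarray slides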
[8] = FRG1 promoter luciferase signal modulators, primary screen, FRG1 inhibition for FSHD, cell-based, C2C12 myotubes, firefly/Renilla luciferase, luminescence (AID 1084); conditions: higher = more signal, called active from +8 up or from −8 down
[9] = binders of probe aFST on microarray, primary screen, stem cell growth factor project, biochemical, small-molecule microarray, fluorescence 635/667 (AID 1086); conditions: higher = more signal;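 also: score merges 667 nm fluorescence with signal-to-noise of each printed compound spot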
[10] = binders of probe aHhip on microarray, primary screen, stem cell growth factor project, biochemical, small-molecule microarray, fluorescence 635/667 (AID 1087); conditions: higher = more signal;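 also: score merges spot fluorescence at 667nm with spot signal to noise ratio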
[11] = tested on: PRMT1 (protein arginine N-methyltransferase 1); experiment: PRMT1 binders on small-molecule microarrays, primary screen, biochemical, small-molecule microarray, 635 nm fluorescence (AID 1088); conditions: small-molecule microarray binding, higher = more signal;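 also: binding of Prmt1 protein to compounds spotted on small-molecule microarray slides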
[12] = yeast growth modulation, basal conditions, primary screen, YJM789 clinical isolate, OD600, 24 h (AID 1089);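 also: growth of clinical yeast isolate S. cerevisiae YJM 789 seeded 1000 cells per well; test concentration not given here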; conditions: S. cerevisiae YJM789 growth, higher = more signal, called active from +8 up or from −8 down
[13] = fission yeast growth modulation, primary screen, strain 972, OD600, 24 h, no modulator (AID 1090);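 also: basal condition with compound alone and no growth modifier present; test concentration not given here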; conditions: S. pombe 972 growth, higher = more signal, called active from +8 up or from −8 down
[14] = S. cerevisiae growth modulation with rapamycin, primary screen, strain BY4716, OD600, 96 h (AID 1091); conditions: higher = more signal, called active from +8 up or from −8 down; also: test concentration not given here
[15] = target: Torsin-1A-interacting protein 2 (Homo sapiens) (UniProt Q8NFQ8); experiment: LULL1 binders on small-molecule microarray, primary screen, cell lysate, human LULL1 lysate, 635/667 nm fluorescence (AID 1092); conditions: hLULL1 lysate binding, 635 nm fluorescence, higher = more signal;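 also: probe is lysate of COS7 cells overexpressing human LULL1; score merges per-feature 667 nm fluorescence with signal-to-noise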
[16] = E. coli growth modulation, two-sided OD650, primary screen, E. coli filamentation project, strain DRC41, 24 h (AID 1093); conditions: OD650, 24 h, higher = more signal, called active from +8 up or from −8 down;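 also: MC1000 strain lacking acrAB efflux and sulA so SOS filamentation is blocked; test concentration not given here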
[17] = small-molecule microarray binders of probe aLefty2, primary screen, biochemical, biotinylated probe, 635/667 nm fluorescence (AID 1094); conditions: higher = more signal;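 also: score merges spot fluorescence near 667 nm with spot signal-to-noise ratio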
[18] = tested on: Noggin (protein binding on small-molecule microarray); experiment: Noggin binders on small-molecule microarray, primary screen, biochemical, 635/667 nm fluorescence (AID 1095); conditions: 635 nm fluorescence, higher = more signal;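 also: score merges 667 nm feature fluorescence with signal to noise over triplicate slides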
[19] = target: Neurogenic locus notch homolog protein 3 (Homo sapiens) (UniProt Q9UM47); experiment: NOTCH3 binders on small-molecule microarray, primary screen, biochemical, 635/667 nm fluorescence (AID 1096); conditions: NOTCH3 binding, 635 nm fluorescence, higher = more signal
[20] = small-molecule microarray binders of probe aEGFR, primary screen, biochemical, biotinylated probe, 635/667 nm fluorescence (AID 1097); conditions: higher = more signal;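 also: probe is a biotinylated anti-EGFR antibody binding compounds printed on slides; score combines fluorescence near 667 nm and signal to noise of each spot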

Sequence of Torsin-1A-interacting protein 2 (Homo sapiens) (Q8NFQ8 whole entry, looked up): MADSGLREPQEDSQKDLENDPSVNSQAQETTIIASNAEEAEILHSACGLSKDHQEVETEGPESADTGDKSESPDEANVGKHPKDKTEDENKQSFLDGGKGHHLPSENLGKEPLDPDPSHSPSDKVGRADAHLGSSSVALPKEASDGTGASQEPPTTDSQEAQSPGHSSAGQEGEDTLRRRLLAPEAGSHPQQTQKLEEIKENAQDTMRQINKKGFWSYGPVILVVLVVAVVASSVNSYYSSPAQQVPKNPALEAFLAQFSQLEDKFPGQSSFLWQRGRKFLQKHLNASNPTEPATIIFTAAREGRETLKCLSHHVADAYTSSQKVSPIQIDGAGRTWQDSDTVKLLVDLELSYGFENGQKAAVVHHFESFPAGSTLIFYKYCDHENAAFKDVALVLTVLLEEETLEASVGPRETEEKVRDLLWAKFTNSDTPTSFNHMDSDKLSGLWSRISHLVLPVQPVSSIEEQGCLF
Sequence of Neurogenic locus notch homolog protein 2 (Homo sapiens) (Q04721 whole entry, looked up, canonical isoform): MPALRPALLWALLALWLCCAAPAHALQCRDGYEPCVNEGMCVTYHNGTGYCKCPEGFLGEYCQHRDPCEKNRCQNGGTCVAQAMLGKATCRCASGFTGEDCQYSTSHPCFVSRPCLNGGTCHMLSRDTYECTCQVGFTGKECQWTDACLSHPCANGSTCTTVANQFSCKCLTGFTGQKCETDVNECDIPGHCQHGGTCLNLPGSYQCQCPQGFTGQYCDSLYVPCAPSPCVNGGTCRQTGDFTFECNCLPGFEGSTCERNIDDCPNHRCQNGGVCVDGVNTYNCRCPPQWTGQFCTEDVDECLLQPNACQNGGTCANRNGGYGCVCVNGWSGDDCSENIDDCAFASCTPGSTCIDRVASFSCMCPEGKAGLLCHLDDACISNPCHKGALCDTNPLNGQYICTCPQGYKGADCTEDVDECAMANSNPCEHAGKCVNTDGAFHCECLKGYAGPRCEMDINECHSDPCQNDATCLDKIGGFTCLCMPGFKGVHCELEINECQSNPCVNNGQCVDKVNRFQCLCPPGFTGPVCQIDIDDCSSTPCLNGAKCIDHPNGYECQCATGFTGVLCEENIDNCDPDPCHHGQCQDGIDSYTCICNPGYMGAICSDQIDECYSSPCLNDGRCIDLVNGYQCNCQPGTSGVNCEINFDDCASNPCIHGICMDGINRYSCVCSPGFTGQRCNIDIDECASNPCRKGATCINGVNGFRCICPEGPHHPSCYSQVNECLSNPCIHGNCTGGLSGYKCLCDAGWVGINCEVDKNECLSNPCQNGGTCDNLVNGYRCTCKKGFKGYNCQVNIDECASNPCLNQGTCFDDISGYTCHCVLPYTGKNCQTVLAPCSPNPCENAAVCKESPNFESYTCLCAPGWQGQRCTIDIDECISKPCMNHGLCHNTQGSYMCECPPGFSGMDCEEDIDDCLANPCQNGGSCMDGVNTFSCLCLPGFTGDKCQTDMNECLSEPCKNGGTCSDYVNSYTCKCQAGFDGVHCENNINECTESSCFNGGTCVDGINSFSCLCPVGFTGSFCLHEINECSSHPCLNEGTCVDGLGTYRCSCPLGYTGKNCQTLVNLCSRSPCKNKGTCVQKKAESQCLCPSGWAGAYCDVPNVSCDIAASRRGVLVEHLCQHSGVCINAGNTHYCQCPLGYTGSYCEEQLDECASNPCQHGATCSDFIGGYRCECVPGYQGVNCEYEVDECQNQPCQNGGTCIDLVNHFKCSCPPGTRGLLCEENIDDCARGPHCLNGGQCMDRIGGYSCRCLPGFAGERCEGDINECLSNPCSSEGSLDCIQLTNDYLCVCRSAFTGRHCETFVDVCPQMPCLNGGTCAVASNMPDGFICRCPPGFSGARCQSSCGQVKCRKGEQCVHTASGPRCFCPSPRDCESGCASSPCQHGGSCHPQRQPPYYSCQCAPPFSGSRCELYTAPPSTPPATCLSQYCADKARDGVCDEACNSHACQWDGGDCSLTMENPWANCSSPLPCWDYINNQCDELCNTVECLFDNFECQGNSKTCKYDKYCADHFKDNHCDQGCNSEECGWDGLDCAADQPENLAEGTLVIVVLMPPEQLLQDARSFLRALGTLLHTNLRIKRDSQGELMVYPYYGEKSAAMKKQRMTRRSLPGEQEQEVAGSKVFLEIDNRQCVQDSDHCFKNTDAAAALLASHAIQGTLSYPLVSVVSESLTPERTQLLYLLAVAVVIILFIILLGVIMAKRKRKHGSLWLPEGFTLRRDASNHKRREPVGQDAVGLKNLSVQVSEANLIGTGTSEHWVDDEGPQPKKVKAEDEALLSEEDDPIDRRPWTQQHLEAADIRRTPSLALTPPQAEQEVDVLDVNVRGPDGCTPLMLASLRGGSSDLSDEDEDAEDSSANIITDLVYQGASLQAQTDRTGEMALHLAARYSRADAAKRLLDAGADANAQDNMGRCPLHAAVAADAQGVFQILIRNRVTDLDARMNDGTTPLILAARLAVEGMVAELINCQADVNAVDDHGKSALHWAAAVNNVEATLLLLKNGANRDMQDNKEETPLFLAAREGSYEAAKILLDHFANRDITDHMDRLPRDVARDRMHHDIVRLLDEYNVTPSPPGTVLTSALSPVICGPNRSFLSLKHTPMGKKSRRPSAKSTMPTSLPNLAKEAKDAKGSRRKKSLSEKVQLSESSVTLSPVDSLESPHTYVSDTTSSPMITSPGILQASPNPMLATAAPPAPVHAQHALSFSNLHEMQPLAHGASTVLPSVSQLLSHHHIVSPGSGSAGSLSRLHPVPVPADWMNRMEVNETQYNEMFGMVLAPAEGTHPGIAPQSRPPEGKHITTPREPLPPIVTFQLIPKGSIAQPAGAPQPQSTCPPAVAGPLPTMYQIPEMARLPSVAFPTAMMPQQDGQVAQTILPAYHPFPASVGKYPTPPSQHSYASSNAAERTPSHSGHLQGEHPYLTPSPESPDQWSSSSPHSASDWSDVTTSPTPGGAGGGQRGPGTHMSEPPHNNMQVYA
Sequence of Pro-neuregulin-1, membrane-bound isoform (Homo sapiens) (Q02297 whole entry, looked up, the tested form may be a part, canonical isoform): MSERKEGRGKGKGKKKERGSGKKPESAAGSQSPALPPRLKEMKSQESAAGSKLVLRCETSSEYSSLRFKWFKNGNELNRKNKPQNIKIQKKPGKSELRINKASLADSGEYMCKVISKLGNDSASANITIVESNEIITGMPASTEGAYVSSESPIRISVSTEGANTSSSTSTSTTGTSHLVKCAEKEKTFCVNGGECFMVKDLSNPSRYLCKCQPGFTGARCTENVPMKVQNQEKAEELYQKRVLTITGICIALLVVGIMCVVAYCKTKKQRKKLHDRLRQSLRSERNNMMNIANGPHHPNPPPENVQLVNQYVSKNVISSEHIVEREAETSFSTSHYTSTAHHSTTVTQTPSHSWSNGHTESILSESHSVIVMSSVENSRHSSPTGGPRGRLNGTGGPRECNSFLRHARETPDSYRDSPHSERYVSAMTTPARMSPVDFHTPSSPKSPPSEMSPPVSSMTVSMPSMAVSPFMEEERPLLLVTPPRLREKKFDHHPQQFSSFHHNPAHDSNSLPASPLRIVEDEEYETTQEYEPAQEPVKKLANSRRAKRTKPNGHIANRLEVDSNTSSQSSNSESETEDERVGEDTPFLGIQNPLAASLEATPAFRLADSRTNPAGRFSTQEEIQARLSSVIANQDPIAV

| SMILES | composite z-score [1] | composite z-score [2] | composite z-score [3] | composite z-score [4] | composite z-score [5] | composite z-score [6] | composite z-score [7] | z-score [8] | composite z-score [9] | composite z-score [10] | composite z-score [11] | z-score [12] | z-score [13] | z-score [14] | composite z-score [15] | z-score [16] | composite z-score [17] | composite z-score [18] | composite z-score [19] | composite z-score [20] |
| --- | --- | --- | --- | --- | --- | --- | --- | --- | --- | --- | --- | --- | --- | --- | --- | --- | --- | --- | --- | --- |
| CCOC(=O)C1=CC[C@@H](c2ccccc2)N(S(=O)(=O)C[Si](C)(C)C)[C@H]1c1ccccc1 | -0.267 | 0.505 | -0.0181 | 0.389 | 1.25 | 0.652 | 0.924 | -2.47 (inactive) | 1.25 | -0.123 | 1.08 | -0.514 (inactive) | 0.984 (inactive) | 0.416 (inactive) | 2.26 | -0.453 (inactive) | 0.138 | 0.291 | 1.09 | 0.154 |
| C=CCN1C(=O)[C@]2(O[C@H](CCO)[C@@H]([Si](C)(C)c3ccc(OC)cc3)[C@@H]2C)c2ccccc21 | -0.277 | -0.313 | -0.144 | -0.314 | -0.599 | 0.174 | 0.122 | -3.89 (inactive) | -0.488 | -0.0933 | -0.539 | -2.75 (inactive) | -3.07 (inactive) | 5.72 (inactive) | 0.602 | -0.41 (inactive) | -0.0962 | -0.788 | -0.593 | -0.178 |
| CC(C)C[C@H]1NC(=O)[C@@]23C(=O)N[C@@H](Cc4ccccc4)C2[C@H](C)[C@@]2(C)O[C@H]2C3/C=C/C/C=C\CNC(=O)[C@@H]2CCCN2C1=O (stereo not given in full) | -0.504 | -0.39 | -0.078 | 0.774 | 0.303 | 0.912 | 0.665 | 0.31 (inactive) | 0.52 | -0.0645 | 1.52 | -0.397 (inactive) | -1.08 (inactive) | -0.579 (inactive) | 1.58 | -1.14 (inactive) | -0.147 | 0.588 | 0.696 | -0.008 |
| O=C1OCCC=C[C@H]2OC34C=CCN(CCN5CCOCC5)C(=O)[C@H]3N(CCCO)C(=O)[C@@H]4C12 (stereo not given in full) | -0.0143 | -2.48 | -0.14 | -0.776 | -0.956 | 0.399 | -0.873 | 0.122 (inactive) | -0.272 | -0.0994 | 0.0132 | -0.728 (inactive) | -1.14 (inactive) | 0.229 (inactive) | 2.98 | 0.922 (inactive) | -0.257 | -0.293 | 0.329 | -0.166 |
| CCCC[C@@H]1C[C@H]1[C@@H](NC(=O)Cc1ccccc1)c1ccc(Cl)cc1 | 0.409 | 0.469 | 0.428 | 0.671 | 1.63 | 1.72 | 1.19 | -2.4 (inactive) | 1.46 | -0.193 | 0.576 | 0.0911 (inactive) | -1.16 (inactive) | 1.68 (inactive) | 3.14 | -0.76 (inactive) | 0.105 | 1.34 | 1.03 | 0.218 |
| CC=CC(O)C1C=CC2C(=O)N(C)C(=O)C2N1NC(=O)OC(C)(C)C (stereo not given) | -0.0303 | 0.371 | -0.072 | 0.488 | 1.16 | 0.746 | 1.09 | 0.282 (inactive) | 0.449 | 0.108 | 0.534 | -0.219 (inactive) | 0.64 (inactive) | 0.0896 (inactive) | 0.522 | -1.13 (inactive) | -0.286 | 0.251 | 0.775 | -0.0244 |
| C=C(COC)C(=O)CC[C@@H](OC(C)=O)c1ccc(OCCO)cc1 | 0.266 | 1.48 | -0.107 | 0.432 | 0.297 | -0.239 | 0.835 | -0.556 (inactive) | -0.25 | 0.347 | 1.07 | 0.0756 (inactive) | -2.44 (inactive) | -0.056 (inactive) | 0.276 | -0.0345 (inactive) | -0.159 | 0.482 | 0.512 | -0.21 |
| CCC[C@@H]1C=C(C(=O)OCC)[C@H](c2ccccc2)N1S(=O)(=O)c1ccc(C)cc1 | 0.483 | 0.379 | 0.137 | 0.88 | 1.66 | 1.09 | 1.06 | -1.56 (inactive) | 1.2 | -0.105 | 1.57 | 0.73 (inactive) | 1.67 (inactive) | 1.7 (inactive) | 0.352 | -0.209 (inactive) | 0.326 | 0.0974 | 1.08 | 0.21 |
| COc1ccc([Si](C)(C)[C@H]2[C@H](CC(=O)N3Cc4ccccc4C[C@H]3CO)O[C@@]3(C(=O)N(Cc4cccc(N5C(=O)c6cccc7cccc5c67)c4)c4ccccc43)[C@@H]2C)cc1 | -0.581 | 0.847 | -0.0859 | 0.539 | 0.0297 | 0.997 | 1.03 | -2.61 (inactive) | 0.487 | -0.648 | 1.56 | -0.0979 (inactive) | 0.39 (inactive) | 1.77 (inactive) | 2.14 | -0.0872 (inactive) | -0.173 | 1.57 | 1.13 | -0.122 |
